Experimental data from PubChem BioAssay (NCI).
The panel holds about 83,000 compounds, 20% with a hit somewhere; the sample as a whole holds those more often.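 Assay: single dose, 48 h. Readout: percent growth (0 = no net growth; negative = cell death). Active: <10.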 Values without a mark were called inactive. Activity calls are given as the source filed them.

Each molecule was assayed on OVCAR-8 ovarian (assay: NCI-60 one-dose screen, 48 h (100 = growth as untreated, 0 = no growth, -100 = all killed)). Settings: 10 µM unless noted.
Protocol: Growth inhibition of the OVCAR-8 human tumor cell line is measured as a screen for anti-cancer activity. Cells are grown in 96 well plates and exposed to the test compound for 48 hours. Compounds are tested at a single concentration, which is 10^-5 M for most compounds. The reported endpoint is percent growth (GI% or GIPRCNT), where numbers from 0 - 100% represent growth inhibition, and numbers from -100% - 0 represent cell death. For example, a value of 40 represents 60% growth inhibition. A value of 0 means no net growth occurred over the course of the experiment. A value of -40 indicates 40% of cells at the beginning of the experiment died by the end of the experiment. A value of -100 means all cells are dead at the end of the experiment.
NCI-60 Human Tumor Cell Lines Screen was performed using the standard one-dose NCI protocol, which is described in more detail at https://dtp.cancer.gov/discovery_development/nci-60/default.htm.
Compounds with GIPRCNT values below 10 were considered active. Activity score was based on GIPRCNT using the following formula: […]
Score is 0 for GIPRCNT values of 100 or above, 50 for GIPRCNT values of 0, and 100 for GIPRCNT values of -100.

Compared with CCOc1ccc2c(c1)c(C)cc(C)[n+]2CC, Cc1ccc(C(C)C)c(OCC(=O)O)c1 is higher in growth: 62.4% for the first, 101% for the second.

Going from CS(=O)(=O)c1ccc(/C=C\C(=O)O)cc1 to O=C(O)c1ccc([N+](=O)[O-])cc1S(=O)(=O)O, the growth falls from 104% to 99.5%.

First: c1ccc(Nc2ccccn2)nc1
Second: Nc1ncnc(Nc2ccccc2)n1
The growth of the first is lower: 100% for the first, 106% for the second.

Compared with CCC(=O)Oc1ccc2ccccc2c1, CCCC(=O)CC(=O)c1ccccc1 is lower in growth: 100% for the first, 93.6% for the second.

First: CC(CO)(CO)C(=O)O
Second: CC(C)(CC(=O)O)CC(=O)O
The growth of the first is lower: 111% for the first, 121% for the second.

First: ClCC(Cl)[C@@H]1CC2C=CC1C2 (stereo not given in full)
Second: CCC1CCC(C)NC1 (stereo not given)
The growth of the first is lower: 96.2% for the first, 102% for the second.

Going from O=C1CSc2ccccc2N1 to Cn1c(=O)[nH]c2ccccc2c1=O, the growth rises from 94.9% to 103%.

Cc1cc(=O)n(Nc2ccccc2)c(O)c1C#N and CC(=O)/C(C)=N\OC(=O)Nc1ccccc1 are the same in growth: 106% for the first, 106% for the second.

First: CCCCCCCCCc1ccc(OC(C)=O)cc1
Second: OCCc1ccc(Cl)cc1
The growth of the first is higher: 101% for the first, 98.7% for the second.

Compared with C=COC(=O)CCOCC(CC)CCCC (stereo not given), CC(C)OCC(CCl)OC(=O)Nc1ccccc1 (stereo not given) is lower in growth: 114% for the first, 97.9% for the second.

First: CC(C)N(CCCC#N)C(C)C
Second: CCOC(=O)c1ccc(C(C)(C)C)cc1
The growth of the first is lower: 92.8% for the first, 103% for the second.

Going from ClCc1cccc2c(CCl)cccc12 to S=c1nc2[nH]c3ccccc3c2n[nH]1, the growth rises from 63.8% to 97.4%.

Going from C=C1SC(=Nc2c(C)cccc2C)N(c2nc(Cl)nc(Cl)n2)C12CCCCC2 to Cc1cc(Cl)cc(Cc2cc(Cl)cc(C)c2O)c1O, the growth falls from 98.8% to 48.2%.

First: CCOC(=N)CC(=O)Nc1cccc(C)c1Cl
Second: C/C(O)=C(/C=N/C(=S)Nc1ccccc1)C(=O)Nc1ccccc1C
The growth of the first is higher: 99.4% for the first, 96.3% for the second.

First: O=S(=O)(O)C(C(I)I)S(=O)(=O)O
Second: CCOC(=O)c1c(C)[nH]c(C)c1C=O
The growth of the first is higher: 101% for the first, 94.5% for the second.

Going from O=C1C=C(c2ccccc2)C(O)(c2ccccc2)C1 (stereo not given) to O=C(NCc1ccccc1)/C(=C/c1ccccc1)NC(=O)c1ccccc1, the growth falls from 106% to 97.1%.

First: CCOC(=O)c1ccc(Nc2sc(C(=O)c3ccc(Br)cc3)c(N)c2C#N)cc1
Second: Oc1cc(O)c2c(c1)O[C@H](c1ccc(O)c(O)c1)[C@@H](O)C2
The growth of the first is lower: 29.6% for the first, 98% for the second.

Going from O=C1C=CC(=O)C2=C1CCCC2 to O=C(OC1CCCC1)c1ccccc1Cl, the growth rises from 95.1% to 111%.

In the case of CN(C)c1ccc2c(N(C)C)cc(N(C)C)nc2c1, the growth is reported as 78.3%.

In the case of NC(CSSCC(N)C(=O)O)C(=O)O (stereo not given), the growth is reported as 2.42% (active).
In the case of N#Cc1ccc(OC(=O)Nc2cc(Cl)cc(Cl)c2)cc1, the growth is reported as 7.55% [100 µM] (active).
In the case of Cc1ccc(S(=O)(=O)Oc2ccc3sc4c(CO)ccc(NCCN(C)C)c4c(=O)c3c2)cc1, the growth is reported as -73.3% [100 µM] (active).
